# From PubChem BioAssay (EPA / NIEHS)
# Inconclusive results are not listed. Calls of active or inactive are those of the source. The calls were made as follows, unless noted: active = hit-call score of the fitted dose curve at least 0.9, where 1 is the maximum; inconclusive = response in the unintended direction; inactive = score below 0.9.
# Columns and labels:
# [1] = ATG_TCF_b_cat_CIS: Attagene CIS-FACTORIAL HepG2 Assay for human T-Cell-Factor with beta-catenin (TCF/b-cat) (AID 2282965; active = hit-call score of the fitted dose curve at least 0.9, where 1 is the maximum; inactive = score below 0.9); details: HepG2 TCF/beta-catenin cis-reporter transcription, actives raise or lower the signal
# Summary of the method: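 Endogenous TCF/LEF activity read as reporter transcript level via RT-PCR and capillary electrophoresis fluorescence in transfected HepG2, 24 h exposure; gain or loss of signal fitted against DMSO controls.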
# [2] = ATG_TAL_CIS: Attagene CIS-FACTORIAL HepG2 Assay for human TAL Basal Promoter (AID 2282966; active = hit-call score of the fitted dose curve at least 0.9, where 1 is the maximum; inactive = score below 0.9;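 also: background control endpoint measuring basal TAL promoter reporter mRNA not a specific factor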); details: HepG2 Attagene cis-factorial TAL promoter reporter; actives raise or lower the signal
# Summary of the method: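 Background-control endpoint: basal TAL promoter reporter transcripts in transiently transfected HepG2, measured 24 h after dosing. Read-out by RT-PCR with fluorescent primer extension and capillary electrophoresis; gain or loss of signal fitted relative to DMSO.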
# [3] = ATG_TGFb_CIS: Attagene CIS-FACTORIAL HepG2 Assay for human Transforming Growth Factor (TGF) (AID 2282967; active = hit-call score of the fitted dose curve at least 0.9, where 1 is the maximum; inactive = score below 0.9); details: HepG2 Attagene CIS TGFb reporter, mRNA transcription; actives raise or lower the signal
# Summary of the method: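 Liver HepG2 line, cis-factorial reporter panel, 24 h dosing. Quantitation: RT-PCR products labeled with 6-FAM, cut with HpaI, resolved by capillary electrophoresis; DMSO-referenced bidirectional analysis.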
# [4] = ATG_VDRE_CIS: Attagene CIS-FACTORIAL HepG2 Assay for human Vitamin D Receptor Element (VDRE) (AID 2282968; active = hit-call score of the fitted dose curve at least 0.9, where 1 is the maximum; inactive = score below 0.9); details: HepG2 VDRE cis-reporter transcription, actives raise or lower the signal
# Summary of the method: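 Measures endogenous factor activity through cis-element-driven reporter transcripts in transiently transfected HepG2. Cells are treated 24 h; reporter mRNA is quantified by RT-PCR and capillary electrophoresis; fitting is bidirectional.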
# [5] = molecular target: X-box-binding protein 1 (Homo sapiens) (UniProt P17861); experiment: ATG_Xbp1_CIS: Attagene CIS-FACTORIAL HepG2 Assay for human X-box Binding Protein 1 (XBP1) (AID 2282972; active = hit-call score of the fitted dose curve at least 0.9, where 1 is the maximum; inactive = score below 0.9); details: HepG2 XBP1 cis-element reporter, Attagene multiplex; actives raise or lower the signal
# Summary of the method: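 Changes in reporter transcript abundance, read by RT-PCR and capillary electrophoresis, reflect endogenous transcription factor activity. Transfected HepG2 cells received compound for 24 hours; DMSO defined baseline for bidirectional analysis.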
# [6] = ATG_M_19_TRANS: Attagene TRANS-FACTORIAL HepG2 Assay for M19 Transcription Factor (Internal Marker) (AID 2282974); details: HepG2 Attagene TRANS-FACTORIAL M19 internal marker reporter
# Summary of the method: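 HepG2 cells transiently transfected with multiple GAL4-UAS reporter transcription units were exposed to chemicals for 24 h. Reporter mRNA was read by RT-PCR, 6-FAM primer extension, HpaI digestion and capillary electrophoresis; gain of signal fitted relative to DMSO.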
# [7] = ATG_GAL4_TRANS: Attagene TRANS-FACTORIAL HepG2 Assay for GAL4 (Internal Marker) (AID 2282976); details: HepG2 Attagene TRANS GAL4 internal marker reporter
# Summary of the method: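 In transfected human HepG2 liver cells dosed 24 h, GAL4 reporter mRNA serves as a baseline marker. Detection by RT-PCR with fluorescent capillary electrophoresis, activity fitted upward relative to DMSO.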
# [8] = molecular target: Hepatocyte nuclear factor 4-alpha (Homo sapiens) (UniProt P41235); experiment: ATG_HNF4a_TRANS: Attagene TRANS-FACTORIAL HepG2 Assay for human Hepatocyte Nuclear Factor 4 alpha (HNF4a) (AID 2282982); details: HepG2 HNF4a transactivation reporter, mRNA readout
# Summary of the method: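 Multiplexed reporter assay: transfected HepG2, 24 h exposure, total RNA → oligo(dT) RT → PCR → 6-FAM extension → HpaI digest → CE fluorescence. DMSO = negative control.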
# [9] = molecular target: Nuclear receptor subfamily 4 group A member 2 (Homo sapiens) (UniProt P43354); experiment: ATG_NURR1_TRANS: Attagene TRANS-FACTORIAL HepG2 Assay for human Nuclear Receptor Related Protein 1 (NURR1) (AID 2282985); details: HepG2 Attagene TRANS reporter, mRNA readout
# Summary of the method: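 Measures transcriptional activation by an exogenous NR-Gal4 chimera in transfected HepG2 liver cells. After 24 h, reporter RNA is reverse-transcribed, amplified and resolved by capillary electrophoresis; DMSO defines baseline.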
# [10] = molecular target: Transcriptional activator Myb (Homo sapiens) (UniProt P10242); experiment: ATG_Myb_CIS: Attagene CIS-FACTORIAL HepG2 Assay for human Myeloblastosis (Myb) Proto-Oncogene Transcription Factor (AID 2282986; active = hit-call score of the fitted dose curve at least 0.9, where 1 is the maximum; inactive = score below 0.9); details: HepG2 Attagene CIS-FACTORIAL Myb reporter transcription; actives raise or lower the signal
# Summary of the method: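 HepG2 cells were transiently transfected with cis-regulated multiple reporter transcription units reflecting endogenous Myb activity, then exposed to compound for 24 hours. Reporter mRNA was measured by RT-PCR with capillary electrophoresis; bidirectional fitting versus DMSO baseline.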
# [11] = molecular target: Steroid hormone receptor ERR1 (Homo sapiens) (UniProt P11474); experiment: ATG_ERRa_TRANS: Attagene TRANS-FACTORIAL HepG2 Assay for human Estrogen-Related Receptor alpha (ERRa) (AID 2282971); details: HepG2 Attagene TRANS reporter, ERRa transactivation
# Summary of the method: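 Reporter transcripts from ERRa-Gal4 chimera activity measured in transiently transfected human HepG2 cells 24 hours after dosing, using RT-PCR with 6-FAM primer extension, HpaI digestion and capillary electrophoresis; DMSO is baseline.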
# [12] = molecular target: Glucocorticoid receptor (Homo sapiens) (UniProt P04150); experiment: ATG_GR_TRANS: Attagene TRANS-FACTORIAL HepG2 Assay for human Glucocorticoid Receptor (GR) (AID 2282978); details: HepG2 Attagene TRANS GR reporter, mRNA transcription;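 also: activators score as hits since higher reporter transcript over DMSO is fitted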
# Summary of the method: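 HepG2 cells transiently transfected with multiplexed reporter units in which chimeric NR-GAL4 proteins drive GAL4-UAS reporters; 24 h compound exposure. Reporter mRNA measured by RT-PCR, 6-FAM labelling, HpaI digestion and capillary electrophoresis; gain-of-signal fitted versus DMSO.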
# [13] = molecular target: Bile acid receptor (Homo sapiens) (UniProt Q96RI1); experiment: ATG_FXR_TRANS: Attagene TRANS-FACTORIAL HepG2 Assay for Farnesoid X Receptor (FXR) (AID 2282979); details: HepG2 Attagene TRANS FXR-GAL4 reporter transcription;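 also: hits raise reporter mRNA above DMSO so AC50 marks FXR activation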
# Summary of the method: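 Reporter transcripts from transfected HepG2 cells were measured 24 h after dosing, using RT-PCR with capillary electrophoresis of 6-FAM-labelled fragments. The read-out reflects activity of exogenous FXR-Gal4 chimera on GAL4-UAS units, with induction relative to DMSO.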
# [14] = molecular target: Oxysterols receptor LXR-alpha (Homo sapiens) (UniProt Q13133); experiment: ATG_LXRa_TRANS: Attagene TRANS-FACTORIAL HepG2 Assay for human Liver X Receptor alpha (LXRa) (AID 2282980); details: HepG2 Attagene TRANS reporter, LXRa transactivation
# Summary of the method: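 Chemical-induced reporter mRNA measured by RT-PCR with fluorescent labelling and capillary electrophoresis after 24 h dosing of transiently transfected HepG2 cells expressing exogenous NR-Gal4 chimeras; increases scored against DMSO baseline.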
# [15] = ATG_M_32_TRANS: Attagene TRANS-FACTORIAL HepG2 Assay for M32 Transcription Factor (Internal Marker) (AID 2282984); details: HepG2 Attagene TRANS M32 internal marker reporter
# Summary of the method: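 Cell-based TRANS-format assay in HepG2: exogenous chimeric GAL4 reporter units transiently expressed, compounds applied 24 h. Reporter mRNA detected by RT-PCR plus capillary electrophoresis; this readout is an internal background marker.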
# [16] = molecular target: Oxysterols receptor LXR-beta (Homo sapiens) (UniProt P55055); experiment: ATG_LXRb_TRANS: Attagene TRANS-FACTORIAL HepG2 Assay for human Liver X Receptor beta (LXRb) (AID 2282981); details: HepG2 Attagene TRANS GAL4-LXRb reporter, mRNA
# Summary of the method: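 After 24 h of chemical treatment, transfected HepG2 cells yield total RNA; reporter cDNA is PCR-amplified, FAM-labelled, HpaI-cut and run on capillary electrophoresis. Signal reflects chimeric LXRb-Gal4 activity on GAL4-UAS reporters.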
# [17] = ATG_M_06_TRANS: Attagene TRANS-FACTORIAL HepG2 Assay for M06 Transcription Factor (Internal Marker) (AID 2282983); details: HepG2 Attagene TRANS M06 internal marker reporter
# Summary of the method: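 Background-control reporter readout: after 24 h chemical exposure of transiently transfected HepG2 (GAL4-UAS reporter units), mRNA quantified by RT-PCR with fluorescent labeling and capillary electrophoresis. Gain-of-signal fitting against DMSO baseline.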
# [18] = molecular target: Estrogen receptor (Homo sapiens) (UniProt P03372); experiment: ATG_ERa_TRANS: Attagene TRANS-FACTORIAL HepG2 Assay for human Estrogen Receptor alpha (ERa) (AID 2282970); details: HepG2 Attagene TRANS ERa GAL4 reporter, mRNA
# Summary of the method: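 Reporter transcripts were measured 24 h after dosing by RT-PCR with fluorescent primer extension and capillary electrophoresis. The system is transiently transfected HepG2 expressing exogenous NR-Gal4 chimeras driving GAL4-UAS reporters; DMSO is the baseline.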
# [19] = molecular target: Nuclear receptor subfamily 1 group I member 3 (Homo sapiens) (UniProt Q14994); experiment: ATG_CAR_TRANS: Attagene TRANS-FACTORIAL HepG2 Assay for human Constitutive Androstane Receptor (CAR) (AID 2282969); details: HepG2 Attagene TRANS-FACTORIAL CAR reporter;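 also: activators raise reporter mRNA above DMSO so AC50 marks induction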
# Summary of the method: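 Signal is reporter mRNA induction relative to DMSO, measured 24 h after dosing by RT-PCR with fluorescent primer extension and capillary electrophoresis. Human HepG2 liver cells carried transiently transfected chimeric NR-Gal4/GAL4-UAS reporter constructs.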
# Oxysterols receptor LXR-alpha (Homo sapiens), sequence (Q13133 whole entry, looked up, the tested form may be a part): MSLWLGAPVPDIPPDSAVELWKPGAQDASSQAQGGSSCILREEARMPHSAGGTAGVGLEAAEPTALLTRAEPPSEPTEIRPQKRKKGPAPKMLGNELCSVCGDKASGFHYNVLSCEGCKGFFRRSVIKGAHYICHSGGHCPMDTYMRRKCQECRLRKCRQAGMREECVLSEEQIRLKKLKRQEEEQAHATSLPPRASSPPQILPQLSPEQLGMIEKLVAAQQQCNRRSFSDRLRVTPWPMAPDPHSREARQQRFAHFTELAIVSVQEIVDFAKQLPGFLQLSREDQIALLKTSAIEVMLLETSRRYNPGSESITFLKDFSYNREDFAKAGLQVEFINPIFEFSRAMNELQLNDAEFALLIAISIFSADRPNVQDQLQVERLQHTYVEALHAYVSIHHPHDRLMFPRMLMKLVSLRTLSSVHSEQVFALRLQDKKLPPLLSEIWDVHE
# Nuclear receptor subfamily 4 group A member 2 (Homo sapiens), sequence (P43354 whole entry, looked up, the tested form may be a part): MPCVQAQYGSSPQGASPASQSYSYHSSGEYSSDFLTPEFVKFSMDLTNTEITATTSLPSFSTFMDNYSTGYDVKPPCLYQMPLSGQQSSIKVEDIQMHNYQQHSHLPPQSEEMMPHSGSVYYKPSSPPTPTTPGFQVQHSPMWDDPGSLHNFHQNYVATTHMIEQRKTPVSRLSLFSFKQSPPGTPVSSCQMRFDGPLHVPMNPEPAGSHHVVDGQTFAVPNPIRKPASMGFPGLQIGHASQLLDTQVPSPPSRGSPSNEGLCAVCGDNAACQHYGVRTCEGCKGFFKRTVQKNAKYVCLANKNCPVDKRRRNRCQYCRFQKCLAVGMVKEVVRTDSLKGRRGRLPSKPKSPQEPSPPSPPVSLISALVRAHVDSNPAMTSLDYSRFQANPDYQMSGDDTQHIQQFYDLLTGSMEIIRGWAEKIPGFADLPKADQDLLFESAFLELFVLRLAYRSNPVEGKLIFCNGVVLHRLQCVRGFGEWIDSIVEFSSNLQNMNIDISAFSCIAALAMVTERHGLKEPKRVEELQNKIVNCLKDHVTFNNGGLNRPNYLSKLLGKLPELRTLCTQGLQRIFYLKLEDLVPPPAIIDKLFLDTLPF
# Bile acid receptor (Homo sapiens), sequence (Q96RI1 whole entry, looked up, the tested form may be a part): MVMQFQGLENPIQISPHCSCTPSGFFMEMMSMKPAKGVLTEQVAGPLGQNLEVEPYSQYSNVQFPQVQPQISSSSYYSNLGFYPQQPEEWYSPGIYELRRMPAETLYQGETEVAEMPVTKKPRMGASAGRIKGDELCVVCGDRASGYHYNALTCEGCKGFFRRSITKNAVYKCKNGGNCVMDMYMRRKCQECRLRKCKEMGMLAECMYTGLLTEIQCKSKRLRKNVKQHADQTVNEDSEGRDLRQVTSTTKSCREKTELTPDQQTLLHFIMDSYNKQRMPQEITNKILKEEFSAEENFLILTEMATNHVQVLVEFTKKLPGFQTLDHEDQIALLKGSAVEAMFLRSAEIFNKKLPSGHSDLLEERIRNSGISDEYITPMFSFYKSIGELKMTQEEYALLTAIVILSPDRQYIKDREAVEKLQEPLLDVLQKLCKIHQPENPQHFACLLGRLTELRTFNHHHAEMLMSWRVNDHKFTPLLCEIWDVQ
# Transcriptional activator Myb (Homo sapiens), sequence (P10242 whole entry, looked up): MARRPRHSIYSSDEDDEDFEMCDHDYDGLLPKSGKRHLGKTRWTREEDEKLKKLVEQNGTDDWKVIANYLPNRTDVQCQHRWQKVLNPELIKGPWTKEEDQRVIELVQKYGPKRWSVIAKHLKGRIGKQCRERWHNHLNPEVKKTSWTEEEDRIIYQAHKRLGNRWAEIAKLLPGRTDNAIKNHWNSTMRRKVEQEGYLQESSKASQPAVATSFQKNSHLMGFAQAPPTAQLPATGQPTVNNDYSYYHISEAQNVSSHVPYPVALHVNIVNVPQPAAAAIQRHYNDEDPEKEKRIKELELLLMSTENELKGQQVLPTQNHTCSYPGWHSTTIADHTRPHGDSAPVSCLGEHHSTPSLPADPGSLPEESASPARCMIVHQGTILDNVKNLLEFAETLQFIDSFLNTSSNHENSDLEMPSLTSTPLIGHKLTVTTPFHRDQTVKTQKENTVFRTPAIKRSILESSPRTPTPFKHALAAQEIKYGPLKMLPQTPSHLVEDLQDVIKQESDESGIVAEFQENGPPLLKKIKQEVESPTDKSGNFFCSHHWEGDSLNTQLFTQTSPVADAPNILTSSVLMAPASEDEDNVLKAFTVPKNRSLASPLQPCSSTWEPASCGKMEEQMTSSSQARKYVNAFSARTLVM
# Oxysterols receptor LXR-beta (Homo sapiens), sequence (P55055 whole entry, looked up, the tested form may be a part): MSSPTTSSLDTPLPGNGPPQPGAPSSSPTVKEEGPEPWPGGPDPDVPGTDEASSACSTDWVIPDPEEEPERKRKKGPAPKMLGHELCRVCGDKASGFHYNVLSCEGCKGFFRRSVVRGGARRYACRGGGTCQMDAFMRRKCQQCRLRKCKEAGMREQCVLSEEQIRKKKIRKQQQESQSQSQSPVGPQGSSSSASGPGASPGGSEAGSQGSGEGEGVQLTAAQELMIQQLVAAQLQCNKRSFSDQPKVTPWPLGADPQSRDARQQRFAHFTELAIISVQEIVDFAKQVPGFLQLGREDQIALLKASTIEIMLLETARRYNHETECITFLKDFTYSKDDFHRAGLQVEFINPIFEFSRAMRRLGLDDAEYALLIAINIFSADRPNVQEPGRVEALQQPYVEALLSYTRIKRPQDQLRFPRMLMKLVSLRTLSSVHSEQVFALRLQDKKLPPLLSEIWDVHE
# Hepatocyte nuclear factor 4-alpha (Homo sapiens), sequence (P41235 whole entry, looked up): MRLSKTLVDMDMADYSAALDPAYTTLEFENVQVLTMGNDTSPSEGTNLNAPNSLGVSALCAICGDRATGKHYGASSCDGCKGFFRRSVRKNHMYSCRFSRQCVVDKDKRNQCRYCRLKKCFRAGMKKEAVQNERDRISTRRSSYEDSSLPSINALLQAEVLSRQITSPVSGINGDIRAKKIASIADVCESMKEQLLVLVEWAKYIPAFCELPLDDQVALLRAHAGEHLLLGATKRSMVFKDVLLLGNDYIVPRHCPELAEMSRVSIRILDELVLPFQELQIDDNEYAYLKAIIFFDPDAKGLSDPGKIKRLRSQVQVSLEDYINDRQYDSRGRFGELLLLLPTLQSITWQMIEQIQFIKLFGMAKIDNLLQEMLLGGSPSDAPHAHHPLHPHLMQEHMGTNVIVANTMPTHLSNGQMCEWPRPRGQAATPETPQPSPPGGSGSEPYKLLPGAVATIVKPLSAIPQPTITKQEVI
# X-box-binding protein 1 (Homo sapiens), sequence (P17861 whole entry, looked up): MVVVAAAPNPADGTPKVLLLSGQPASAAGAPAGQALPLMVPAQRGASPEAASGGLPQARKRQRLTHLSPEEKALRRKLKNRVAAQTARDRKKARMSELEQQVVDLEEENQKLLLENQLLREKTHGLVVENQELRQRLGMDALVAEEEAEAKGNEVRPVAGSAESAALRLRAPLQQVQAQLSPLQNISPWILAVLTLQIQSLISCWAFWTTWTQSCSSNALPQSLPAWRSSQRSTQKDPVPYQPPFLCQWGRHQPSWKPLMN
# Glucocorticoid receptor (Homo sapiens), sequence (P04150 whole entry, looked up, the tested form may be a part): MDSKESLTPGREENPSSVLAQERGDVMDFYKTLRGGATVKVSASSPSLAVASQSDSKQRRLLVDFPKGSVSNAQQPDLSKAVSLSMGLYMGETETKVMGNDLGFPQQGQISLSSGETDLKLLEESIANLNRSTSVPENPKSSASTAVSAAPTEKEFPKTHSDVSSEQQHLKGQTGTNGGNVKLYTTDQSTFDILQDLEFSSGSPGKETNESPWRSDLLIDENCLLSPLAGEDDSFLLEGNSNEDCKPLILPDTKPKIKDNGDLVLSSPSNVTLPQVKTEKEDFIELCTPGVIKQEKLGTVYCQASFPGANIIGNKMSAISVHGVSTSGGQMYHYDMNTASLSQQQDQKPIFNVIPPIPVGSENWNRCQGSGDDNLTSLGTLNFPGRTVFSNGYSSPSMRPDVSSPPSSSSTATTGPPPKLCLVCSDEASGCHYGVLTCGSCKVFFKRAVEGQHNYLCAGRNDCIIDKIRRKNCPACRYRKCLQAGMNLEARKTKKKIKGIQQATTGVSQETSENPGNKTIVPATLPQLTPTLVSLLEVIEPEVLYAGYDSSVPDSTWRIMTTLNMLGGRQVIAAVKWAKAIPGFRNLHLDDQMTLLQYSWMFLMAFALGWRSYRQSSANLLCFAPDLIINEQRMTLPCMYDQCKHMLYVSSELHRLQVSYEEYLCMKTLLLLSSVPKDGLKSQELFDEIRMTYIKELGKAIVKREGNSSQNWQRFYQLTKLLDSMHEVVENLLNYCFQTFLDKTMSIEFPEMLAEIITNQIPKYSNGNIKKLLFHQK
# Steroid hormone receptor ERR1 (Homo sapiens), sequence (P11474 whole entry, looked up, the tested form may be a part): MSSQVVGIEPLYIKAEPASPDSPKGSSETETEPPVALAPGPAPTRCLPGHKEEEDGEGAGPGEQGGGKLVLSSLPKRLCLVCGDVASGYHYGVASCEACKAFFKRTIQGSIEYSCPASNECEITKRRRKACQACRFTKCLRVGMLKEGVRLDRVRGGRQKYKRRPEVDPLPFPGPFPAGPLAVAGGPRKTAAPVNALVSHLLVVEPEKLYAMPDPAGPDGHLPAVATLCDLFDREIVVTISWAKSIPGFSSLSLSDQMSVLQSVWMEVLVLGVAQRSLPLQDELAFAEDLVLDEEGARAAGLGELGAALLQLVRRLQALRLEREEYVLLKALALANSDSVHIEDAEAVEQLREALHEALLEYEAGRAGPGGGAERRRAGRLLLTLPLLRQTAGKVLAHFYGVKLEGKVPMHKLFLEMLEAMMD
# Nuclear receptor subfamily 1 group I member 3 (Homo sapiens), sequence (Q14994 whole entry, looked up, the tested form may be a part): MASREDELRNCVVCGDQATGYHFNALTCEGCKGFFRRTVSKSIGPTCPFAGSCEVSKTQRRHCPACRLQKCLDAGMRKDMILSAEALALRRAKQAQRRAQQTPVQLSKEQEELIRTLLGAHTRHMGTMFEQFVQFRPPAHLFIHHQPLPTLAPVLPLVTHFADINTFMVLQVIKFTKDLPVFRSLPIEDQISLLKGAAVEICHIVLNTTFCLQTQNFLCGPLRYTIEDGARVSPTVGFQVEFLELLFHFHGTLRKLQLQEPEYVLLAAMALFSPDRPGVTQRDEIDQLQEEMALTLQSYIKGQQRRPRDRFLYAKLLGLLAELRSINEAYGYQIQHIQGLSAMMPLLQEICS
structure (smiles),measurement,setting,value
CCCCOC(=O)[C@H](C)O,outcome,[1],inactive
same,outcome,[2],inactive
same,outcome,[3],inactive
same,outcome,[4],inactive
same,outcome,[5],inactive
same,outcome,[6],inactive
same,outcome,[7],inactive
same,outcome,[8],inactive
same,outcome,[9],inactive
same,outcome,[10],inactive
O=S(=O)(O)CCC(F)(F)C(F)(F)C(F)(F)C(F)(F)C(F)(F)C(F)(F)C(F)(F)C(F)(F)F,outcome,[1],inactive
same,outcome,[2],inactive
same,outcome,[3],inactive
same,outcome,[4],inactive
same,outcome,[11],inactive
same,outcome,[5],inactive
same,outcome,[7],inactive
same,outcome,[12],inactive
same,AC50,[13],40 µM (active)
same,outcome,[14],inactive
same,outcome,[15],inactive
same,outcome,[10],inactive
O=C1c2ccccc2C(=O)c2c(Cl)cccc21,outcome,[1],inactive
same,outcome,[2],inactive
same,outcome,[3],inactive
same,outcome,[4],inactive
same,outcome,[11],inactive
same,outcome,[5],inactive
same,outcome,[6],inactive
same,outcome,[7],inactive
same,outcome,[12],inactive
same,outcome,[13],inactive
same,outcome,[14],inactive
same,outcome,[16],inactive
same,outcome,[17],inactive
same,outcome,[15],inactive
same,outcome,[10],inactive
CCCCCCCCCCCCC[N+](C)(C)Cc1ccccc1,outcome,[1],inactive
same,outcome,[2],inactive
same,outcome,[3],inactive
same,outcome,[4],inactive
same,outcome,[5],inactive
same,outcome,[12],inactive
same,outcome,[13],inactive
same,outcome,[14],inactive
same,outcome,[16],inactive
same,outcome,[17],inactive
same,outcome,[15],inactive
O=C(O)C(F)(F)C(F)(F)C(F)(F)C(F)(F)C(F)(F)C(F)(F)C(F)F,outcome,[1],inactive
same,outcome,[2],inactive
same,outcome,[3],inactive
same,outcome,[4],inactive
same,AC50,[18],41.4 µM (active)
same,outcome,[5],inactive
same,outcome,[7],inactive
same,outcome,[12],inactive
same,outcome,[13],inactive
same,outcome,[14],inactive
same,outcome,[16],inactive
same,outcome,[15],inactive
same,outcome,[9],inactive
same,outcome,[10],inactive
Brc1nc2ccccc2s1,outcome,[1],inactive
same,outcome,[2],inactive
same,outcome,[3],inactive
same,outcome,[4],inactive
same,outcome,[18],inactive
same,outcome,[7],inactive
same,outcome,[12],inactive
same,outcome,[8],inactive
same,outcome,[17],inactive
same,outcome,[9],inactive
same,outcome,[10],inactive
Cc1cccc(C)n1,outcome,[1],inactive
same,outcome,[2],inactive
same,outcome,[3],inactive
same,outcome,[4],inactive
same,outcome,[5],inactive
same,outcome,[6],inactive
same,outcome,[7],inactive
same,outcome,[12],inactive
same,outcome,[14],inactive
same,outcome,[8],inactive
same,outcome,[10],inactive
COCCOCCC[Si](C)(O[Si](C)(C)C)O[Si](C)(C)C,AC50,[1],33.4 µM (active)
same,outcome,[2],inactive
same,outcome,[3],inactive
same,AC50,[4],2.56 µM (active)
same,AC50,[5],2.99 µM (active)
same,outcome,[12],inactive
same,outcome,[13],inactive
same,outcome,[14],inactive
same,outcome,[16],inactive
same,outcome,[8],inactive
same,outcome,[17],inactive
same,outcome,[9],inactive
same,AC50,[10],19 µM (active)
F[Si-2](F)(F)(F)(F)F,outcome,[1],inactive
same,outcome,[2],inactive
same,outcome,[3],inactive
same,outcome,[4],inactive
same,outcome,[11],inactive
same,outcome,[5],inactive
same,outcome,[12],inactive
same,outcome,[13],inactive
same,outcome,[16],inactive
same,outcome,[8],inactive
same,outcome,[17],inactive
same,outcome,[9],inactive
CCN=c1cc2oc3cc(NCC)c(C)cc3c(-c3ccccc3C(=O)OCC)c-2cc1C,AC50,[1],7.34 µM (active)
same,outcome,[2],inactive
same,outcome,[3],inactive
same,outcome,[4],inactive
same,AC50,[5],11.1 µM (active)
same,outcome,[12],inactive
same,outcome,[13],inactive
same,outcome,[17],inactive
same,outcome,[15],inactive
same,outcome,[10],inactive
Cc1ccc(O)cn1,outcome,[1],inactive
same,outcome,[2],inactive
same,outcome,[4],inactive
same,outcome,[19],inactive
same,outcome,[11],inactive
same,outcome,[5],inactive
same,outcome,[6],inactive
same,outcome,[7],inactive
same,outcome,[12],inactive
same,outcome,[13],inactive
same,AC50,[14],25.4 µM (active)
same,outcome,[8],inactive
same,outcome,[15],inactive
